Laboratory results: PubChem BioAssay (NCI)
Compounds without any hit were thinned out: in the full panel of roughly 79,000, 15% have a hit. Active and inactive are the calls of the source. Rule as the data show it: active = growth inhibition above about 70%; inactive = the rest.

Assays:
[1] = NCI Yeast Anticancer Drug Screen. Data for the rad50 strain (AID 155);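 also: 0% = growth of vehicle-only cultures of the same strain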; settings: S. cerevisiae rad50 strain growth inhibition, stronger effect = higher value
Procedure, shortened: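 Yeast carrying a defined DNA repair defect were exposed to test compounds, and growth was compared with vehicle-treated controls to give percent inhibition.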

[2] = NCI Yeast Anticancer Drug Screen. Data for the mec2-1 strain (AID 157); settings: S. cerevisiae mec2-1 strain, stronger effect = higher value
Procedure, shortened: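 Vehicle-treated cultures served as reference for growth inhibition of compound-exposed mec2-1 yeast.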

[3] = NCI Yeast Anticancer Drug Screen. Data for the sgs1 mgt1 strain (AID 161);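 also: 0% = growth of cultures given vehicle only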; settings: S. cerevisiae sgs1 mgt1 strain, stronger effect = higher value
Procedure, shortened: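 Mutant yeast exposed to compound; growth scored against vehicle-only wells.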

[4] = NCI Yeast Anticancer Drug Screen. Data for the cln2 rad14 strain (AID 165);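 also: 0% = growth equal to vehicle treated cultures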; settings: S. cerevisiae cln2 rad14 strain, stronger effect = higher value
Procedure, shortened: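 Each compound was tested on cln2 rad14 yeast. Inhibition of growth was calculated against vehicle-exposed controls.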

[5] = NCI Yeast Anticancer Drug Screen. Data for the bub3 strain (AID 167); settings: S. cerevisiae bub3 mutant strain, stronger effect = higher value
Procedure, shortened: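 Compounds were applied to a genetically altered yeast strain carrying a cell-cycle control defect. Growth inhibition was scored against vehicle-treated controls.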

[6] = NCI Yeast Anticancer Drug Screen. Data for the mlh1 rad18 strain (AID 175); settings: S. cerevisiae mlh1 rad18 strain growth inhibition, stronger effect = higher value
Procedure, shortened: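 Vehicle-treated cultures served as the reference for growth inhibition in a yeast strain carrying DNA damage repair alterations exposed to each compound.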

[7] = at 5.0 µM (retest, dose inferred, filed as 0.5)
[8] = at 50.0 µM (retest, dose inferred, filed as 5.0)

Measured: growth inhibition

CC(=O)Nc1ccc2c(c1)C(=Nc1ccc(F)cc1)c1ccccc1-2
inactive: [1]; [7] 7% | [1]; at 50.0 µM 54.1% | [2]; [7] 0% | [2]; at 50.0 µM 4.35% | [3]; [7] 2% | [3]; [8] 62% | [3]; at 50.0 µM 14.3% | [4]; [7] -1% | [4]; at 50.0 µM 40.4% | [5]; [7] -4% | [5]; [8] 47% | [5]; at 50.0 µM 45.4% | [6]; [7] 0% | [6]; at 50.0 µM 50.7%
active: [1]; [8] 83% | [2]; [8] 84% | [4]; [8] 74% | [6]; [8] 94%

O=[N+]([O-])c1ccc(C=NC2CCCCC2)c([N+](=O)[O-])c1
active: [5]; [8] 83% | [6]; [8] 85% | [6]; at 50.0 µM 73.3%
inactive: [1]; [7] 0% | [1]; [8] 46% | [1]; at 50.0 µM 41% | [2]; [7] -1% | [2]; [8] 54% | [2]; at 50.0 µM 46% | [3]; [7] 2% | [3]; [8] 69% | [3]; at 50.0 µM 59.5% | [4]; [7] -5% | [4]; [8] 25% | [4]; at 50.0 µM -0.85% | [5]; [7] 20% | [5]; at 50.0 µM 55.5% | [6]; [7] -5%

CN(C)CCCNc1c2ccccc2nc2ccc(F)cc12
inactive: [1]; [7] 0% | [1]; [8] 24% | [1]; at 50.0 µM 27.2% | [2]; [7] -8% | [2]; [8] 26% | [2]; at 50.0 µM 24.4% | [3]; [7] 6% | [3]; [8] 24% | [3]; at 50.0 µM 15.2% | [4]; [7] 8% | [4]; [8] 21% | [5]; [7] 0% | [5]; [8] 6% | [5]; at 50.0 µM 42.5% | [6]; [7] 14% | [6]; [8] 27% | [6]; at 50.0 µM 36.8%
active: [4]; at 50.0 µM 81.8%

O=[N+]([O-])c1ccc(/C=N/O)o1
active: [1]; [8] 98% | [1]; at 50.0 µM 98.2% | [2]; [8] 99% | [2]; at 50.0 µM 99.5% | [3]; [8] 99% | [3]; at 50.0 µM 99.2% | [4]; [8] 98% | [4]; at 50.0 µM 89% | [5]; [8] 99% | [5]; at 50.0 µM 99.6% | [6]; [8] 99% | [6]; at 50.0 µM 99%
inactive: [1]; [7] 20% | [2]; [7] 6% | [3]; [7] 5% | [4]; [7] 49% | [5]; [7] 13% | [6]; [7] 44%

O=C(/C=C/C(=O)N1CCCC1)N1CCCC1
inactive: [1]; [7] 6% | [1]; [8] 10% | [1]; at 50.0 µM 1.15% | [2]; [7] 3% | [2]; [8] 1% | [2]; at 50.0 µM 0.65% | [3]; [7] 4% | [3]; [8] 3% | [3]; at 50.0 µM 14.8% | [4]; [7] -4% | [4]; [8] -11% | [4]; at 50.0 µM -1.35% | [5]; [7] 2% | [5]; [8] 6% | [5]; at 50.0 µM 2.55% | [6]; [7] -2% | [6]; [8] -2% | [6]; at 50.0 µM 37.4%

Clc1ccccc1N1CCN(c2c3c(nc4ccccc24)CCCCC3)CC1
active: [1]; [8] 89% | [1]; at 50.0 µM 93.3% | [2]; [8] 96% | [2]; at 50.0 µM 95.8% | [3]; [8] 96% | [3]; at 50.0 µM 94% | [4]; [8] 91% | [4]; at 50.0 µM 94.2% | [5]; [8] 92% | [5]; at 50.0 µM 93.2% | [6]; [8] 94% | [6]; at 50.0 µM 95.6%
inactive: [1]; [7] -4% | [2]; [7] 11% | [3]; [7] 38% | [4]; [7] -13% | [5]; [7] -10% | [6]; [7] 42%

CN(C)C(=S)/N=c1\ssc(=S)n1Cc1ccco1
inactive: [1]; [7] 22% | [1]; [8] -7% | [1]; at 50.0 µM 1.55% | [2]; [7] 0% | [2]; [8] -8% | [2]; at 50.0 µM -3.4% | [3]; [7] -15% | [3]; [8] -9% | [3]; at 50.0 µM -15.8% | [4]; [7] -7% | [4]; [8] -11% | [4]; at 50.0 µM 0.45% | [5]; [7] 2% | [5]; [8] -5% | [5]; at 50.0 µM 47.3% | [6]; [7] -2% | [6]; [8] -9% | [6]; at 50.0 µM -4.25%
